Measured values: the supplement of paper PMC12494721
Where a name gives a salt, the structure may show the parent alone.

Columns and labels:
Settings in all cases: incubation time: 27 h, anaerobic, 37 °C;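 for the amine columns active = adjusted P below 0.05 in both replicates with a change the same way and a mean fold change under 0.8 or over 1.25; inactive = the rest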
[1] = tested on: Clostridium sporogenes DSM 1664; experiment: growth (OD595) fold change vs plate DMSO controls (fold change (ratio)); higher = more growth
Procedure, shortened: (§1)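 To obtain OD, 595 nm absorbance readings were blank-subtracted, corrected for compound background using 20 µM compound solutions in water, and multiplied by a calibration factor of 5. They came from 96-well mGAM cultures grown anaerobically for 27 h at 37 °C and shaken before reading. Growth is the fold change relative to the median of plate DMSO controls. Two biological replicates were averaged, and fold changes above 1.5 were set to NA.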

Escherichia coli IAI1 [2] = experiment: as above
Procedure, shortened: as §1

[3] = tested on: Klebsiella aerogenes DSM 30053; experiment: as above
Procedure, shortened: as §1

[4] = tested on: Ruminococcus gnavus DSM 108212; experiment: as above
Procedure, shortened: as §1

[5] = tested on: Klebsiella aerogenes DSM 30053; experiment: fold change of Histamine concentration vs plate DMSO controls (fold change (ratio)); higher = more amine produced, active = hit call of the paper (significant change in both replicates, either direction)
Procedure, shortened: (§2)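 In 80 µL wells, cultures of four gut bacterial strains in mGAM started at OD 0.1 before a 1:1 dilution and grew anaerobically at 37 °C for 27 h. Compounds were added to 20 µM final, except sweeteners at 50 µM final. After extraction of whole cultures with cold acetonitrile/methanol plus 0.1% formic acid and centrifugation, amines were measured by LC–triple-quadrupole MS in dynamic MRM mode against external calibration curves, with within-batch drift correction. Values give fold change over DMSO controls on the same plate, averaged across 2 biological replicates.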

[6] = tested on: Clostridium sporogenes DSM 1664; experiment: fold change of Tryptamine concentration vs plate DMSO controls (fold change (ratio)); higher = more amine produced, active = hit call of the paper (significant change in both replicates, either direction)
Procedure, shortened: as §2

[7] = tested on: Ruminococcus gnavus DSM 108212; experiment: as above
Procedure, shortened: as §2

Escherichia coli IAI1 [8] = experiment: fold change of Putrescine concentration vs plate DMSO controls (fold change (ratio)); higher = more amine produced, active = hit call of the paper (significant change in both replicates, either direction)
Procedure, shortened: as §2

[9] = tested on: Klebsiella aerogenes DSM 30053; experiment: as above
Procedure, shortened: as §2

Escherichia coli IAI1 [10] = experiment: fold change of Cadaverine concentration vs plate DMSO controls (fold change (ratio)); higher = more amine produced, active = hit call of the paper (significant change in both replicates, either direction)
Procedure, shortened: as §2

[11] = tested on: Klebsiella aerogenes DSM 30053; experiment: as above
Procedure, shortened: as §2

[12] = tested on: Ruminococcus gnavus DSM 108212; experiment: fold change of 2-Phenylethylamine concentration vs plate DMSO controls (fold change (ratio)); higher = more amine produced, active = hit call of the paper (significant change in both replicates, either direction)
Procedure, shortened: as §2

Row | Structure (SMILES) | growth [1] | growth (Escherichia coli IAI1 [2]) | growth [3] | growth [4] | fold change of Histamine concentration [5] | fold change of Tryptamine concentration [6] | fold change of Tryptamine concentration [7] | fold change of Putrescine concentration (Escherichia coli IAI1 [8]) | fold change of Putrescine concentration [9] | fold change of Cadaverine concentration (Escherichia coli IAI1 [10]) | fold change of Cadaverine concentration [11] | fold change of 2-Phenylethylamine concentration [12]
1 | CCOCCn1c(N2CCCN(C)CC2)nc2ccccc21 [Emedastine difumarate] (20 µM) | 1.08 | 1.02 | 1.03 | 0.971 | 0.993 (inactive) | 0.994 (inactive) | 1.02 (inactive) | 0.991 (inactive) | 1.01 (inactive) | 1 (inactive) | 0.999 (inactive) | 1.05 (inactive)
2 | CO/N=C(\C(=O)N[C@@H]1C(=O)N2C(C(=O)OCOC(=O)C(C)(C)C)=C(/C=C\c3scnc3C)CS[C@H]12)c1csc(N)n1 [Cefditoren Pivoxil] (20 µM) | 0.809 | 1.11 | 1.03 | 0.996 | 0.988 (inactive) | 0.951 (inactive) | 1 (inactive) | 0.864 (inactive) | 1.12 (inactive) | 1.18 (inactive) | 1.05 (inactive) | 1.01 (inactive)
3 | NCc1ccccc1CC(=O)N[C@@H]1C(=O)N2C(C(=O)O)=C(CSc3nnnn3CC(=O)O)CS[C@H]12 [Ceforanide] (20 µM) | 0 | 1.11 | 1.08 | 0.307 | 0.726 (inactive) | 0.0212 (active) | 0.0541 (active) | 1.91 (active) | 1.09 (inactive) | 1.95 (active) | 1.07 (inactive) | 0.0519 (active)
4 | Nc1ccn([C@H]2CC[C@@H](CO)O2)c(=O)n1 [Zalcitabine] (20 µM) | 1.05 | 1.04 | 0.995 | 0.997 | 1.03 (inactive) | 1.02 (inactive) | 1.04 (inactive) | 1.09 (inactive) | 0.978 (inactive) | 0.975 (inactive) | 0.997 (inactive) | 1.02 (inactive)
5 | CC(=O)Oc1ccccc1C(=O)Oc1ccccc1C(=O)O [Acetylsalicylsalicylic acid] (20 µM) | 1.05 | 1 | 0.995 | 0.881 | 1.02 (inactive) | 1.01 (inactive) | 1.06 (inactive) | 1.01 (inactive) | 0.998 (inactive) | 0.983 (inactive) | 1.01 (inactive) | 1.11 (inactive)
6 | CC1Cc2ccccc2N1NC(=O)c1ccc(Cl)c(S(N)(=O)=O)c1 (stereo not given) [Indapamide] (20 µM) | 1.04 | 1.02 | 0.929 | 0.659 | 1 (inactive) | 1.01 (inactive) | 1.01 (inactive) | 1 (inactive) | 1 (inactive) | 0.977 (inactive) | 1 (inactive) | 1.03 (inactive)
7 | CC(C)(C)NCC(O)COc1cccc2c1CC(O)C(O)C2 (stereo not given) [Nadolol] (20 µM) | 1.08 | 0.986 | 1.03 | 0.969 | 0.981 (inactive) | 1.08 (inactive) | 1.02 (inactive) | 1.06 (inactive) | 0.988 (inactive) | 1 (inactive) | 1 (inactive) | 0.971 (inactive)
8 | CC(Oc1ccccc1)C(=O)N[C@@H]1C(=O)N2[C@@H]1SC(C)(C)[C@@H]2C(=O)O (stereo not given in full) [Phenethicillin potassium salt] (20 µM) | 0 | 1.05 | 0.995 | 0 | 0.936 (inactive) | 0.0424 (active) | 0.045 (active) | 0.969 (inactive) | 0.954 (inactive) | 1.06 (inactive) | 1.02 (inactive) | 0.0417 (active)
9 | CCn1nc(C(=O)O)c(=O)c2cc3c(cc21)OCO3 [Cinoxacin] (20 µM) | 0.547 | 0.0392 | 0.544 | 1.06 | 0.506 (active) | 0.724 (active) | 1 (inactive) | 0.749 (inactive) | 1.06 (inactive) | 1.61 (active) | 1.01 (inactive) | 1 (inactive)
10 | CN(C)/N=N/c1[nH]cnc1C(N)=O [Dacarbazine] (20 µM) | 0.822 | 1 | 1.06 | 1.02 | 0.954 (inactive) | 1 (inactive) | 1.01 (inactive) | 0.984 (inactive) | 1.01 (inactive) | 0.993 (inactive) | 1.02 (inactive) | 1.05 (inactive)
11 | CC(C)(C)C(O)/C=C/c1ccc2c(c1)OCO2 (stereo not given) [Stiripentol] (20 µM) | 1.04 | 1.03 | 1 | 0.89 | 1.03 (inactive) | 0.927 (inactive) | 1.04 (inactive) | 1.01 (inactive) | 1.01 (inactive) | 1.03 (inactive) | 0.985 (inactive) | 0.981 (inactive)
12 | COC(=O)Nc1nc2cc(C(=O)c3cccs3)ccc2[nH]1 [Nocodazole] (20 µM) | 0.969 | 1.01 | 1.02 | 1.05 | 0.98 (inactive) | 0.968 (inactive) | 0.999 (inactive) | 0.977 (inactive) | 1 (inactive) | 0.996 (inactive) | 1.03 (inactive) | 1.03 (inactive)
13 | CC(=O)Oc1ccccc1C(=O)O [Acetylsalicylic acid] (20 µM) | 1.11 | 0.986 | 1.04 | 1.17 | 0.992 (inactive) | 1.03 (inactive) | 1.18 (inactive) | 0.992 (inactive) | 0.998 (inactive) | 0.93 (inactive) | 1.05 (inactive) | 1.18 (inactive)
14 | CC1(C)S[C@@H]2[C@H](NC(=O)[C@H](N)c3ccc(O)cc3)C(=O)N2[C@H]1C(=O)O [Amoxicillin] (20 µM) | 0 | 0.796 | 0.828 | 0.198 | 1.1 (inactive) | 0.0237 (active) | 0.0355 (active) | 3.1 (active) | 1.05 (inactive) | 1.41 (inactive) | 1.06 (inactive) | 0.0375 (active)
15 | CC(=O)OCC(=O)[C@@]1(O)CC[C@H]2[C@@H]3CCC4=CC(=O)CC[C@]4(C)[C@H]3[C@@H](O)C[C@@]21C [Cortisol acetate] (20 µM) | 1.13 | 1.03 | 1.04 | 1 | 0.896 (inactive) | 0.975 (inactive) | 0.979 (inactive) | 0.987 (inactive) | 0.993 (inactive) | 0.97 (inactive) | 1.01 (inactive) | 0.953 (inactive)
16 | O=C(O)c1ccccc1Nc1cc(Cl)ccc1C(=O)O [Lobenzarit disodium] (20 µM) | 0.929 | 1 | 1.02 | 1.08 | 1.02 (inactive) | 1.07 (inactive) | 0.976 (inactive) | 0.987 (inactive) | 0.994 (inactive) | 0.932 (inactive) | 1 (inactive) | 1.01 (inactive)
17 | NS(=O)(=O)c1cc2c(cc1Cl)NC(CC1CCCC1)NS2(=O)=O (stereo not given) [Cyclopenthiazide] (20 µM) | 1.33 | 1.03 | 0.98 | 0.993 | 1.01 (inactive) | 1.03 (inactive) | 1.04 (inactive) | 1.07 (inactive) | 1.01 (inactive) | 0.979 (inactive) | 0.996 (inactive) | 1.04 (inactive)
18 | CC(C)(Sc1cc(C(C)(C)C)c(O)c(C(C)(C)C)c1)Sc1cc(C(C)(C)C)c(O)c(C(C)(C)C)c1 [Probucol] (20 µM) | 1.03 | 1.06 | 1.03 | 1.15 | 0.921 (inactive) | 1.02 (inactive) | 1.01 (inactive) | 1.04 (inactive) | 0.983 (inactive) | 0.921 (inactive) | 1.01 (inactive) | 1.01 (inactive)
19 | CC(=O)Nc1c(I)c(NC(C)=O)c(I)c(C(=O)O)c1I [Diatrizoic acid dihydrate] (20 µM) | 1.28 | 1.05 | 1.01 | 0.851 | 1.03 (inactive) | 0.947 (inactive) | 1.05 (inactive) | 1.07 (inactive) | 0.983 (inactive) | 1.01 (inactive) | 0.988 (inactive) | 1.01 (inactive)
20 | CNCC(O)c1ccc(OC(=O)C(C)(C)C)c(OC(=O)C(C)(C)C)c1 (stereo not given) [Dipivefrin hydrochloride] (20 µM) | 1.15 | 1.07 | 0.982 | 1.02 | 1.01 (inactive) | 1.15 (inactive) | 1.11 (inactive) | 1.01 (inactive) | 0.981 (inactive) | 0.995 (inactive) | 0.991 (inactive) | 1.16 (inactive)
21 | CC1=C(C(=O)O)N2C(=O)[C@@H](NC(=O)[C@H](N)c3ccccc3)[C@H]2SC1 [Cephalexin monohydrate] (20 µM) | 0.958 | 0.985 | 0.98 | 0.987 | 1.03 (inactive) | 1.17 (inactive) | 1.1 (inactive) | 0.911 (inactive) | 0.934 (inactive) | 0.879 (inactive) | 1.01 (inactive) | 1.15 (inactive)
22 | Cc1cc(=O)n(-c2ccccc2)n1C [Antipyrine] (20 µM) | 1.04 | 0.959 | 1.03 | 0.869 | 0.98 (inactive) | 1.03 (inactive) | 1.01 (inactive) | 0.999 (inactive) | 1 (inactive) | 1.01 (inactive) | 0.999 (inactive) | 1.02 (inactive)
23 | Clc1ccc(COC(Cn2ccnc2)c2ccc(Cl)cc2Cl)c(Cl)c1 (stereo not given) [Miconazole] (20 µM) | 1.25 | 1.18 | 1.01 | 0.232 | 0.926 (inactive) | 0.725 (active) | 0.257 (active) | 1.2 (inactive) | 0.99 (inactive) | 0.974 (inactive) | 1.01 (inactive) | 0.277 (active)
24 | c1ccc(CN(CC2=NCCN2)c2ccccc2)cc1 [Antazoline hydrochloride] (20 µM) | 0.903 | 0.968 | 0.958 | 0.834 | 1.06 (inactive) | 0.965 (inactive) | 1.06 (inactive) | 0.929 (inactive) | 1.01 (inactive) | 1.07 (inactive) | 0.998 (inactive) | 1.08 (inactive)
25 | Cc1ccc(C(=O)c2cc(O)c(O)c([N+](=O)[O-])c2)cc1 [Tolcapone] (20 µM) | 1.11 | 0.961 | 0.997 | 1.19 | 1.01 (inactive) | 0.908 (inactive) | 0.983 (inactive) | 1.33 (inactive) | 0.998 (inactive) | 0.981 (inactive) | 1 (inactive) | 0.971 (inactive)
